# Experimental data published in PubChem BioAssay (NCATS).
# Inconclusive results are not listed. Entries that show only a call come without a potency. Activity calls are given as the source filed them. Unless noted, calls follow the shape of the dose curve; as a rule, active = well fitted curve in the direction sought with a large enough effect; inconclusive = small, poorly fitted or top-dose-only effect, or another doubt; inactive = no such curve, though single readings can be large; an effect the other way counts as inactive or inconclusive.
# Tests used:
# [1] = qHTS Assay for Identification of Small Molecule Antagonists for NFkB Signaling Pathway. (AID 624479; calls by dose curve;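 also: pathway stimulated with TNF alpha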; also: potency is read from the fitted curve at half-maximal effect)
# [2] = Cell Proliferation Assay against the TMD8 Cell Line (AID 651645); conditions: TMD8 DLBCL cell line proliferation/viability; at 46.1 µM (top of the series);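 also: cells exposed to compound for 48 h before reading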
# Outline: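 Viability by CellTiter-Glo after 48 h compound exposure of 500 log-phase TMD8 cells per well (RPMI, 5% FBS). Percent activity scaled between DMSO (100%) and 9.2 uM final bortezomib (0%).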
# [3] = Cell Proliferation Assay against the HBL1 Cell Line (AID 651646); conditions: HBL1 DLBCL cells; at 46.1 µM (top of the series);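 also: cells exposed to compound for 48 h before reading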
# Outline: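 After a 48 h incubation of 500 HBL1 cells/well in phenol red-free RPMI plus 5% FBS, relative luciferase units from CellTiter-Glo gave percent activity against DMSO and 9.2 uM bortezomib (final) controls.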
# [4] = Cell Proliferation Assay against the TMD8 Cell Line (Caspase readout at 8 hrs) (AID 651713); also: potency is read from the fitted curve at half-maximal effect
# Outline: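 Luminescent caspase 3/7 assay; TMD8 cells, 8 h treatment at 37C, 5% CO2. Normalisation: DMSO 0%, 9.2 uM bortezomib 100%.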
# [5] = molecular target: Tyrosine-protein kinase Yes (Homo sapiens) (UniProt P07947); assay: qHTS for small molecule inhibitors of Yes1 kinase: Primary Screen (AID 686947); also: nearly all actives have a fitted effect of over 60% in size; also: potency is read from the fitted curve at half-maximal effect
# Outline: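 In this qHTS format, inhibition is expressed relative to DMSO controls with enzyme (maximum) and without enzyme (minimum). The 60 min room-temperature reaction uses 0.1 mM ATP, with ADP detected by luminescence.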
# [6] = qHTS for small molecule inhibitors of Yes1 kinase: Counter Assay (AID 686950);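 also: no kinase present so only ADP-Glo detection of a fixed ADP amount is tested; luminescence from ADP-Glo reporting ADP in a fixed ATP and ADP mixture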
# Outline: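 Measuring interference with ADP-Glo, the assay ran 60 min at room temperature on an ATP/ADP mix lacking enzyme. Values were normalized to ATP-plus-ADP (maximum) and ATP-only (minimum) DMSO controls.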
# [7] = qHTS Assay for Identification of Small Molecule Agonists for NFkB Signaling Pathway. (AID 624478);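 also: compounds tested together with TNF alpha at its EC50 of 10 pM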
# Outline: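 Assay medium contained 0.5% FBS and 10 mM HEPES pH 7.3. Compounds were added together with TNF alpha (10 pM final), incubated 5 h at 37 C, and the beta-lactamase signal was measured fluorometrically.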
# [8] = Cell Proliferation Assay against the TMD8 Cell Line (Caspase readout at 16 hrs) (AID 651712); also: potency is read from the fitted curve at half-maximal effect
# Outline: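 16 h, 37 °C, TMD8 (500 cells/well), RPMI/5% FBS no phenol red; Caspase-Glo 3/7, 15 min RT, luminescence; %act: DMSO 0, bortezomib 9.2 uM final 100.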
# [9] = molecular target: Arylsulfatase A (Homo sapiens) (UniProt P15289); assay: qHTS screen for enhancers of Arylsulfatase A (ASA1): LOPAC Validation Assay (AID 720538)
# Outline: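 Enhancer assay in patient-derived MLD fibroblasts carrying ASA-I179S: 48 h compound exposure at 37 C, then 14 h room-temperature pNCS turnover (0.5 mM final) in lysis buffer. Read by fluorescence at 525/598 nm after NaOH stop.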
# [10] = qHTS for compounds that reverse cellular toxicity of Amyloid beta (A-beta) peptide in yeast: LOPAC Validation Assay (AID 720559)
# Outline: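 Rescue of A-beta toxicity was scored as yeast growth by 600 nm absorbance after 48 hr at 30 C with compound. Normalization used DMSO (negative) and equimolar ferric chloride plus clioquinol (positive).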
# [11] = qHTS for Activators of Parkin Expression: LOPAC Validation Assay (NLuc Reporter) (AID 720572)
# Outline: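 Cells harboring the Parkin-promoter coincidence reporter were treated for 24 h at seven concentrations. NLuc output was measured sequentially after the FLuc channel and scaled between DMSO and positive control values.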
# Sequence of Tyrosine-protein kinase Yes (Homo sapiens) (P07947 whole entry, looked up): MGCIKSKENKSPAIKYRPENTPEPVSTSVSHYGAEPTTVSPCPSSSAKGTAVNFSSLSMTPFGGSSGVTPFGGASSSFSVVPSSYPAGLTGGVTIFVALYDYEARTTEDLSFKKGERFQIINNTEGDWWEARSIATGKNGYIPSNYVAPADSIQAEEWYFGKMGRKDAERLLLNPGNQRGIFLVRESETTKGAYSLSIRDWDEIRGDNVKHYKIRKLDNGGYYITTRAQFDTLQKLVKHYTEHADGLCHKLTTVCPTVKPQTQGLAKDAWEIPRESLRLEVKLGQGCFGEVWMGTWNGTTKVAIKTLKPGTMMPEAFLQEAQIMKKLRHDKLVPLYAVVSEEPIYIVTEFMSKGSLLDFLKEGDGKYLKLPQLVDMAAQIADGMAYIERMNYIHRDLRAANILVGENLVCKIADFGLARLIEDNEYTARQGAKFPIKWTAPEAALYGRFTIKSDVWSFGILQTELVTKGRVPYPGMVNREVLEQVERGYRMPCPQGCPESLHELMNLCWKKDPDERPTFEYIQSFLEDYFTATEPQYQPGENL
# Sequence of Arylsulfatase A (Homo sapiens) (P15289 whole entry, looked up): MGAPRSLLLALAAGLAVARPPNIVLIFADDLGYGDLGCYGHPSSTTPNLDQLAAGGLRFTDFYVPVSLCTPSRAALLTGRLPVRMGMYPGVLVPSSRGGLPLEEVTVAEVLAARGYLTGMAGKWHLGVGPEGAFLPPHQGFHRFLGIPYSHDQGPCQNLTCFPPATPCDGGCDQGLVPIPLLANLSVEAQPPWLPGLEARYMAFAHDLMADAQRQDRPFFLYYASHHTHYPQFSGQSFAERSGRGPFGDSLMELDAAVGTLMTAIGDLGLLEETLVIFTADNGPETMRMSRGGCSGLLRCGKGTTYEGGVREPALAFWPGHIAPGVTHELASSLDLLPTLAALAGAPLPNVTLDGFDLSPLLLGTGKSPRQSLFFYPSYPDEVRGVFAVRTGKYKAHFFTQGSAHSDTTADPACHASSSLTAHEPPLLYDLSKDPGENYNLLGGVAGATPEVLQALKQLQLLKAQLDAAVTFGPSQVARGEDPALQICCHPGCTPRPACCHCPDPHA
smiles,measurement,setting,value
O=c1[nH]nc(Sc2ncc([N+](=O)[O-])s2)n1-c1ccc2c(c1)OCCO2,Potency,[1],23.7 µM (active)
same,viability (% of control),[2],0.996%
same,"viability, percent of control",[3],-0.138%
same,Potency,[4],inactive
same,Potency,[5],inactive
same,outcome,[6],inactive
COc1cc(=C2C=c3ccccc3=N2)[nH]c1=Cc1[nH]c(C)cc1C,Potency,[1],inactive
same,"viability, percent of control",[3],26%
same,Potency,[4],inactive
same,outcome,[6],inactive
CS(=O)(=O)N1CCN(Cc2cc3nc(-c4cccc5[nH]ncc45)nc(N4CCOCC4)c3s2)CC1,outcome,[7],inactive
same,outcome,[6],inactive
CC(=O)Nc1sc2c(c1-c1nc3ccccc3s1)CNC2,outcome,[7],inactive
same,"viability, percent of control",[3],22.5%
same,Potency,[4],33.2 µM (active)
same,Potency,[5],inactive
same,outcome,[6],inactive
C1=CCOCc2cc(ccc2OCCN2CCCC2)Nc2nccc(n2)-c2cccc(c2)OCC1,viability (% of control),[2],61.1%
same,outcome,[6],inactive
O=C(C=Cc1cccc(S(=O)(=O)Nc2ccccc2)c1)NO,outcome,[7],inactive
same,"viability, percent of control",[3],2.01%
same,Potency,[8],0.935 µM (active)
same,Potency,[4],inactive
same,Potency,[5],0.0017 µM (active)
same,outcome,[6],inactive
O=c1c2ccccc2nc2n1CCc1c-2[nH]c2ccccc12,outcome,[9],inactive
same,outcome,[10],inactive
same,outcome,[11],inactive
CC(=O)c1c(C)c2cnc(Nc3ccc(N4CCNCC4)cn3)nc2n(C2CCCC2)c1=O,outcome,[7],inactive
same,Potency,[1],16.8 µM (active)
same,"viability, percent of control",[3],1.52%
same,Potency,[4],33.2 µM (active)
same,outcome,[6],inactive
CC1(O)CC(c2nc(-c3ccc4ccc(-c5ccccc5)nc4c3)c3c(N)nccn23)C1 (stereo not given),outcome,[7],inactive
same,"viability, percent of control",[3],43%
same,Potency,[8],26.4 µM (active)
same,Potency,[4],inactive
same,Potency,[5],1.73 µM (active)
same,outcome,[6],inactive
CC(C)(C)c1cc(C(C)(C)C)c(NC(=O)c2c[nH]c3ccccc3c2=O)cc1O,Potency,[1],23.7 µM (active)
same,viability (% of control),[2],5.21%
same,"viability, percent of control",[3],5.33%
same,Potency,[5],inactive
same,outcome,[6],inactive
Cc1ccc(C(N)=O)cc1Nc1nccc(-c2cn(C(C)C)c3cnccc23)n1,Potency,[1],0.421 µM (active)
same,viability (% of control),[2],5.31%
same,"viability, percent of control",[3],14.4%
same,Potency,[4],14.8 µM (active)
same,Potency,[5],0.547 µM (active)
same,outcome,[6],inactive
Cn1cncc1[C@@](N)(c1ccc(Cl)cc1)c1ccc2c(c1)c(-c1cccc(Cl)c1)cc(=O)n2C,outcome,[7],inactive
same,viability (% of control),[2],1.01%
same,"viability, percent of control",[3],1.3%
same,Potency,[5],inactive
same,outcome,[6],inactive
